Test results published in PubChem BioAssay (NCATS).
Several values for one entry are separate records, joined by “and”; a condition that tells them apart may be missing. Equal values may be shown once. Records with an inconclusive call do not appear. A call without a number means that no potency is given here. Some structures have more than one record in an assay (separate samples or runs), and their calls can disagree. Activity calls are given as the source filed them. Calls come from the whole dose curve; as a rule, active = well fitted activation curve with a large enough effect in the main read-out, with a control signal flat (not every such curve was filed as active); inconclusive = small, poorly fitted or top-dose-only effect, or effect the other way, or a change in a side signal; inactive = flat fitted curve, though single readings scatter.

Each compound was assayed against 3',5'-cyclic-AMP phosphodiesterase 4B (Homo sapiens) (UniProt Q07343) (assay: qHTS Assay for Inhibitors of PDE-IV (AID 607)). Conditions: HEK293 ACTOne CNG channel cells, membrane potential fluorescence; series mostly up to 22.9 µM; activation (PDE inhibition): at the top concentration.
Sequence of 3',5'-cyclic-AMP phosphodiesterase 4B (Homo sapiens) (Q07343 whole entry, looked up): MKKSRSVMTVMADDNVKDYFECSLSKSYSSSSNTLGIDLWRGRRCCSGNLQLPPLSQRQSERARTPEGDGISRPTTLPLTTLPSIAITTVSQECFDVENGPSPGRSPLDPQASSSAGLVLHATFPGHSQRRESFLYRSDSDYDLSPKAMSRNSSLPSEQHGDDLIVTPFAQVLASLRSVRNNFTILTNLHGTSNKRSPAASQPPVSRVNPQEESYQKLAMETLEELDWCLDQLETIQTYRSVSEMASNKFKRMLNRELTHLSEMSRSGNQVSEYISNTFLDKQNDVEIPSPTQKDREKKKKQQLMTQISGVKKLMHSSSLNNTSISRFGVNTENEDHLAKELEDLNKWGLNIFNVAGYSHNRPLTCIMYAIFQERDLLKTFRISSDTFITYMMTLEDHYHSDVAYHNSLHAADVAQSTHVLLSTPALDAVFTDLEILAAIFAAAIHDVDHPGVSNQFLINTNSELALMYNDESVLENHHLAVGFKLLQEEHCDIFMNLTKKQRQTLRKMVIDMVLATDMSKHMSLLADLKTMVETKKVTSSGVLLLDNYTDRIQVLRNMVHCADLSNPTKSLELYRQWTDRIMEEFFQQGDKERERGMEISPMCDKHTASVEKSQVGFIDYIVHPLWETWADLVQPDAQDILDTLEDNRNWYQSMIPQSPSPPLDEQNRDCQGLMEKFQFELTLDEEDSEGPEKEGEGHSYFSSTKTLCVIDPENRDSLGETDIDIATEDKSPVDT
Procedure, shortened: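 HEK293 ACTOne cells with CNG channel (1000/well), endogenous PDE4; membrane potential dye, compounds up to 22.9 uM final. Fluorescence Ex 535/Em 590; RO 20-1724 (100 uM final) as reference.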
Potency is the fitted concentration of half-maximal effect.

| SMILES | Potency | activation (PDE inhibition) |
| --- | --- | --- |
| CN(C)C(=O)C(CCN1CCC(O)(c2ccc(Cl)cc2)CC1)(c1ccccc1)c1ccccc1 | inactive and 3.79 µM (active) |  |
| O=C1N(c2ccccc2)c2ccccc2C1(Cc1ccncc1)Cc1ccncc1 | inactive |  |
| Clc1ccc2c(c1)C(N1CCNCC1)=Nc1ccccc1O2 |  | 15.3% (inactive) |
| O=C1c2c(O)ccc(O)c2C(=O)c2c(NCCNCCO)ccc(NCCNCCO)c21 | inactive |  |
| O=c1c(O)c(-c2ccc(O)c(O)c2)oc2cc(O)cc(O)c12 | inactive |  |
| Cc1cc(C(C)(C)C)cc(C)c1CC1=NCCN1 |  | 12.1% (inactive) |
| CC[C@@]1(O)C(=O)OCc2c1cc1n(c2=O)Cc2cc3c(CN(C)C)c(O)ccc3nc2-1 |  | -7.76% (inactive) |
| O=C(c1ccc(OCCN2CCCCC2)cc1)c1c(-c2ccc(O)cc2)sc2cc(O)ccc12 | inactive |  |
| COc1cc2nc(N3CCN(C(=O)c4ccco4)CC3)nc(N)c2cc1OC | inactive |  |
| CNCCCC12CCC(c3ccccc31)c1ccccc12 |  | 29.2% (inactive) |
| NC(=O)OCC(COC(N)=O)c1ccccc1 | inactive |  |
| Cn1cnc2c1c(=O)[nH]c(=O)n2C | inactive |  |
| CS(=O)(=O)Nc1ccc([N+](=O)[O-])cc1Oc1ccccc1 | inactive |  |
| Cc1cc(C(C)(C)C)c(O)c(C)c1CC1=NCCN1 | inactive |  |
| O=C(CCCN1CCC(O)(c2ccc(Cl)cc2)CC1)c1ccc(F)cc1 |  | 16.1% (inactive) |
| Cc1ccc(C(=O)Nc2ccc(S(=O)(=O)O)c3cc(S(=O)(=O)O)cc(S(=O)(=O)O)c23)cc1NC(=O)c1cccc(NC(=O)Nc2cccc(C(=O)Nc3cc(C(=O)Nc4ccc(S(=O)(=O)O)c5cc(S(=O)(=O)O)cc(S(=O)(=O)O)c45)ccc3C)c2)c1 | inactive |  |

| SMILES | Potency | activation (PDE inhibition) |
| --- | --- | --- |
| Clc1ccccc1C(c1ccccc1)(c1ccccc1)n1ccnc1 | inactive |  |
| O=c1c(-c2ccc(O)cc2)coc2cc(O)cc(O)c12 |  | -9.28% (inactive) |
| CCOC(=O)Nc1ccc(NCc2ccc(F)cc2)nc1N |  | 1.1% (inactive) |
| CN(C)CCOC(c1ccccc1)c1ccccc1 | inactive |  |
| Nc1nc2c(ncn2COC(CO)CO)c(=O)[nH]1 | inactive |  |
| CN1C(C(=O)Nc2ccccn2)=C(O)c2ccccc2S1(=O)=O | inactive |  |
| CCOC(=O)C(C)(C)Oc1ccc(Cl)cc1 |  | 16.6% (inactive) |
| CC[N+](CC)(CC)CCOc1cccc(OCC[N+](CC)(CC)CC)c1OCC[N+](CC)(CC)CC | inactive |  |
| CN(C)CCC=C1c2ccccc2C=Cc2ccccc21 | inactive |  |
| NCCCCCC(=O)O | inactive |  |
| Cc1cnc(C(=O)NCCc2ccc(S(=O)(=O)NC(=O)NC3CCCCC3)cc2)cn1 | inactive |  |
| Cn1ccc2cc3c(cc21)CCN3C(=O)Nc1cccnc1 |  | -1.23% (inactive) |
| COC(=O)Nc1nc2ccc(C(=O)c3cccs3)cc2[nH]1 | inactive |  |
| CN1CCN(C2=Nc3cc(Cl)ccc3Nc3ccccc32)CC1 | inactive |  |
| NC(=O)NO |  | -3.68% (inactive) |
